Drawing on PubChem BioAssay (NCI), this text covers growth inhibition for 36 compounds.

The nature of experiment [1]: NCI Yeast Anticancer Drug Screen. Data for the rad50 strain (AID 155).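 Further: 0% = growth of vehicle-only cultures of the same strain.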 As to conditions: S. cerevisiae rad50 strain growth inhibition; at 50.0 µM; active compounds read high. The gist of the method:
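Genetically altered yeast (DNA repair pathway); compound treatment; growth inhibition vs vehicle ctrl.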

A short description of experiment [2]: NCI Yeast Anticancer Drug Screen. Data for the mec2-1 strain (AID 157). As to conditions: S. cerevisiae mec2-1 strain, at 50.0 µM, active compounds read high. The gist of the method:
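Vehicle-treated cultures served as reference for growth inhibition of compound-exposed mec2-1 yeast.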

The nature of experiment [3]: NCI Yeast Anticancer Drug Screen. Data for the sgs1 mgt1 strain (AID 161).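 Further: 0% = growth of cultures given vehicle only.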 As to conditions: S. cerevisiae sgs1 mgt1 strain, at 50.0 µM, active compounds read high. The essentials: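 Test agents were incubated with a DNA-repair-mutant yeast strain. Growth was then read and compared against vehicle-treated controls.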
Experiment [4] is described as follows: NCI Yeast Anticancer Drug Screen. Data for the cln2 rad14 strain (AID 165).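 Further: 0% = growth equal to vehicle treated cultures.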 As to conditions: S. cerevisiae cln2 rad14 strain, at 50.0 µM, active compounds read high. The essentials: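 Each compound was tested on cln2 rad14 yeast. Inhibition of growth was calculated against vehicle-exposed controls.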
Experiment [5] can be described thus: NCI Yeast Anticancer Drug Screen. Data for the bub3 strain (AID 167). As to conditions: S. cerevisiae bub3 mutant strain, at 50.0 µM, active compounds read high. The essentials: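 Yeast carrying a defined mutation is treated with each compound, and growth is compared with that of vehicle-exposed cells to give inhibition.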
The nature of experiment [6]: NCI Yeast Anticancer Drug Screen. Data for the mlh1 rad18 strain (AID 175). As to conditions: S. cerevisiae mlh1 rad18 strain growth inhibition; at 50.0 µM; active compounds read high. The gist of the method: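 Vehicle-treated cultures served as the reference for growth inhibition in a yeast strain carrying DNA damage repair alterations exposed to each compound.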

The structures appear in SMILES notation. Compounds without any hit were thinned out: in the full panel of roughly 79,000, 15% have a hit. Unmarked numbers belong to inactive results. Calls of active or inactive are those of the source. No stated cut-off is given here; in the data, active means growth inhibition above about 70%; inactive means the rest.

With `CNC1(c2ccc(F)cc2)CCCCC1`, the growth inhibition was -15.8% in experiment [1]; -23.1% in experiment [2]; -11.5% in experiment [3]; 8.05% in experiment [4]; -13.8% in experiment [5]; -30.8% in experiment [6].
Turning to `CCN(CC)CCn1ccc2ccccc21`, the growth inhibition is -11.4% in experiment [1]; -18.4% in experiment [2]; -9.85% in experiment [3]; 17.3% in experiment [4]; -27.1% in experiment [5]; -5.95% in experiment [6].
Consider `N#CC1(c2ccccc2)CCNCC1`, for which the growth inhibition was -2.2% in experiment [1]; -33.5% in experiment [2]; -3.15% in experiment [3]; 1.05% in experiment [4]; -0.5% in experiment [5]; -17.8% in experiment [6].
In the case of `C/C(CCl)=N/NC1=NC(C)(CCC2(C)N=C(N/N=C(/C)CCl)SP2(=O)NC23CC4CC(CC(C4)C2)C3)P(=O)(NC23CC4CC(CC(C4)C2)C3)S1` (stereo unspecified), the growth inhibition in experiment [1] is -9.25%; in experiment [2], 1.15%; in experiment [3], 16.8%; in experiment [4] it was -21.8%; in experiment [5] it was -19.5%; in experiment [6] it was -28.8%.
Take `CC(C)c1cc2c(c(O)c1O)[C@@]1(C(=O)O)CCCC(C)(C)[C@@H]1CC2`: the growth inhibition is 91.8% (active) in experiment [1]; 93.5% (active) in experiment [2]; 93.3% (active) in experiment [3]; 92% (active) in experiment [4]; 92.3% (active) in experiment [5]; 92.3% (active) in experiment [6].
Consider `ClC1CC2CC1C1CNCC21` (stereo unspecified), for which the growth inhibition is -15.2% in experiment [1]; -14.6% in experiment [2]; -4.05% in experiment [3]; -15.8% in experiment [4]; -1.05% in experiment [5]; -21% in experiment [6].
Turning to `CCCCCCCCCCCC(=O)[O][Pb]([CH2]CCC)([CH2]CCC)[O]C(=O)CCCCCCCCCCC`, the growth inhibition in experiment [1] is 23.5%; in experiment [2], 4.05%; in experiment [3], 13.2%; in experiment [4], -3.15%; in experiment [5], 6.45%; in experiment [6], 23%.
In the case of `N/C(N=P(c1ccccc1)(c1ccccc1)c1ccccc1)=N\[N+](=O)[O-]`, the growth inhibition in experiment [1] was 11.7%; in experiment [2] it was 15.8%; in experiment [3], 8.35%; in experiment [4], 4.65%; in experiment [5] it was 12.2%; in experiment [6] it was -16.1%.
Consider `N#CC(C#N)=Cc1ccc(C=C(C#N)C#N)cc1`, for which the growth inhibition in experiment [1] is -30.4%; in experiment [2], -40.5%; in experiment [3], -15.9%; in experiment [4] it was -14.8%; in experiment [5], -15.8%; in experiment [6], -8.75%.
With `O=C(O)C(CSC(c1ccccc1)(c1ccccc1)c1ccccc1)N1C(=O)c2ccccc2C1=O` (stereo unspecified), the growth inhibition in experiment [1] is 98.8% (active); in experiment [2], 99.2% (active); in experiment [3], 99.3% (active); in experiment [4], 96.8% (active); in experiment [5], 98.8% (active); in experiment [6], 99% (active).
As for `COP(=O)(OC)O/C(=C(/OP(=O)(OC)OC)c1ccccc1)c1ccccc1`, the growth inhibition in experiment [1] is 35.5%; in experiment [2], 14.3%; in experiment [3], 0.1%; in experiment [4] it was 24.1%; in experiment [5] it was -1.35%; in experiment [6], 25.1%.
On to `O=S(=O)(c1ccccc1)N1CC1CI` (stereo unspecified), for which the growth inhibition was 3.45% in experiment [1]; 2.7% in experiment [2]; 13.9% in experiment [3]; 10.6% in experiment [4]; 7.9% in experiment [5]; 1.75% in experiment [6].
Regarding `COC1=CC2CCC3C(CCC4(C)C(OC(C)=O)CCC34)C2(C)CC1` (stereo unspecified), the growth inhibition in experiment [1] was 13.2%; in experiment [2], 10.8%; in experiment [3], 1.2%; in experiment [4] it was 4.1%; in experiment [5] it was -13.3%; in experiment [6], -6.8%.
As to `O=C1NC(=S)NC(=O)C1=Cc1ccco1`, the growth inhibition is -4.55% in experiment [1]; -19.9% in experiment [2]; -17% in experiment [3]; 27.6% in experiment [4]; -11.2% in experiment [5]; -19.6% in experiment [6].
As to `CCCCCCCCCCCCCCCCCC(=O)[O][Pb]([CH3])([CH3])[CH3]`, the growth inhibition in experiment [1] was 0.8%; in experiment [2], 0.5%; in experiment [3], 18.8%; in experiment [4] it was 21.6%; in experiment [5], 2.8%; in experiment [6], 13.1%.
With `Cc1cc(CCl)c(O)c(CCl)c1`, the growth inhibition in experiment [1] is -22.1%; in experiment [2] it was 0.5%; in experiment [3] it was -4.7%; in experiment [4], -49.7%; in experiment [5], -18.9%; in experiment [6], 22.5%.
For `O=C(Nc1ccc(Cl)cc1C(=O)c1ccccc1)c1ccc([N+](=O)[O-])cc1`, the growth inhibition in experiment [1] is -1.4%; in experiment [2], -3.1%; in experiment [3], -0.5%; in experiment [4] it was -40.1%; in experiment [5], 4.2%; in experiment [6], 12.8%.
Turning to `[CH3][Sb]1([Br])[CH2]CC[CH2]1`, the growth inhibition in experiment [1] is 6.8%; in experiment [2], 15.2%; in experiment [3] it was 5.85%; in experiment [4], -1.6%; in experiment [5], -11.8%; in experiment [6] it was 3.05%.
As for `Cc1cc(Cl)ccc1O`, the growth inhibition is -1.2% in experiment [1]; -14.8% in experiment [2]; -0.3% in experiment [3]; 0.5% in experiment [4]; -3.1% in experiment [5]; -1.7% in experiment [6].
Take `CC1CCC2C(C)C(=O)OC3OC4(C)CCC1C32OO4` (stereo unspecified): the growth inhibition in experiment [1] is -7.55%; in experiment [2], 4.2%; in experiment [3], -8.05%; in experiment [4], 27.8%; in experiment [5], 18.2%; in experiment [6], 2.7%.
For `CCN=C=NCCCN(C)C`, the growth inhibition is -18.8% in experiment [1]; -8.8% in experiment [2]; -23.1% in experiment [3]; 0.25% in experiment [4]; -41.2% in experiment [5]; -6.35% in experiment [6].
For `CC1OCN2CCCCC12` (stereo unspecified), the growth inhibition is -25.9% in experiment [1]; -12.7% in experiment [2]; -33.4% in experiment [3]; -7.85% in experiment [4]; -25.1% in experiment [5]; -27.1% in experiment [6].
For `O=C1NC(=O)C(=Cc2ccco2)C(=O)N1`, the growth inhibition in experiment [1] was -4.4%; in experiment [2], -26.4%; in experiment [3], -7.85%; in experiment [4], 5.65%; in experiment [5] it was -31.6%; in experiment [6] it was -3.3%.
As for `CS(=O)(=O)c1ccc(COP(N)(=O)N(CCCl)CCCl)cc1` (stereo unspecified), the growth inhibition is 17.1% in experiment [1]; -8.05% in experiment [2]; -0.95% in experiment [3]; 11.3% in experiment [4]; -4.2% in experiment [5]; 17.7% in experiment [6].
For the compound `C1=CC2C=CC(C=C1)[PH+]2c1ccccc1.[C-]#[O+].[C-]#[O+].[C-]#[O+].[C-]#[O+].[C-]#[O+].[Cr]` (stereo unspecified), the growth inhibition in experiment [1] is -30.4%; in experiment [2] it was 2.1%; in experiment [3], -9.25%; in experiment [4] it was 21.4%; in experiment [5] it was -2.15%; in experiment [6] it was -9.35%.
For `CC(=O)Cc1ccc2c(c1)OCO2`, the growth inhibition in experiment [1] is 13.2%; in experiment [2], -11.4%; in experiment [3], -0.35%; in experiment [4] it was 1.1%; in experiment [5], -16.9%; in experiment [6], 22.9%.
For the compound `CC(C)(C)N.[O]=[Cr](=[O])([OH])[OH]`, the growth inhibition in experiment [1] was 20.9%; in experiment [2] it was 7.45%; in experiment [3] it was 29.1%; in experiment [4], -2.25%; in experiment [5] it was 21.7%; in experiment [6], 21%.
Regarding `CC[C@@H](C)C(=O)O[C@H]1[C@H](O)[C@H]2[C@@H](CN3C[C@@H](C)CC[C@H]3[C@@]2(C)O)[C@@H]2C[C@]34O[C@@]5(O)[C@@H](OC(=O)[C@](C)(O)[C@@H](C)O)CC[C@@]3(C)[C@@H]5[C@@H](OC(C)=O)[C@@H](OC(C)=O)[C@H]4[C@@]21O`, the growth inhibition in experiment [1] is 8.75%; in experiment [2] it was 6.25%; in experiment [3], -23.6%; in experiment [4], 12.6%; in experiment [5] it was 4.9%; in experiment [6] it was 25.5%.
With `CN(C)C(=O)NC(O)C(Cl)(Cl)Cl` (stereo unspecified), the growth inhibition in experiment [1] is -20.4%; in experiment [2], -8.35%; in experiment [3] it was -5.45%; in experiment [4], -21.1%; in experiment [5], -4.25%; in experiment [6], 19.1%.
Take `CCCCS(=O)(=O)Cl`: the growth inhibition in experiment [1] is 34.5%; in experiment [2], 13.2%; in experiment [3], 9.8%; in experiment [4], -12.5%; in experiment [5], 29.8%; in experiment [6] it was 25.9%.
`CCC(CCl)NC(CC(C)C)CC(C)C` (stereo unspecified): the growth inhibition is -1.95% in experiment [1]; 2.95% in experiment [2]; -6.75% in experiment [3]; -10.5% in experiment [4]; -4.7% in experiment [5]; -10.8% in experiment [6].
In the case of `COCCOC(=O)NCP(Cl)(CNC(=O)OCCOC)(CNC(=O)OCCOC)CNC(=O)OCCOC`, the growth inhibition in experiment [1] was -11.6%; in experiment [2], -4.85%; in experiment [3] it was -29.8%; in experiment [4], -19.7%; in experiment [5] it was -1.75%; in experiment [6] it was -5.75%.
`CCCC[S][Hg][I]`: the growth inhibition in experiment [1] is 92.5% (active); in experiment [2], 98.7% (active); in experiment [3], 97.9% (active); in experiment [4], 38.9%; in experiment [5], 99.1% (active); in experiment [6], 98.8% (active).
Consider `NS(=O)(=O)c1ccc(N=Nc2ccc([As](=O)(O)O)cc2)cc1`, for which the growth inhibition in experiment [1] was 43%; in experiment [2] it was 6.6%; in experiment [3], 18.6%; in experiment [4], 19.2%; in experiment [5] it was 3.45%; in experiment [6], 19.9%.
Regarding `O=P(O)(Nc1ccccc1)Nc1ccccc1`, the growth inhibition in experiment [1] is 21.7%; in experiment [2], 33.4%; in experiment [3] it was 21%; in experiment [4] it was -15.1%; in experiment [5] it was 25.3%; in experiment [6] it was 15.3%.
`CP1(=O)CC23CCCCC2(C1)O3` (stereo unspecified): the growth inhibition was 2% in experiment [1]; -29.9% in experiment [2]; -3.3% in experiment [3]; -44.2% in experiment [4]; -15% in experiment [5]; -7.9% in experiment [6].
